Assay results from the supplement of paper PMC8253809.
Where “and” joins values, the source holds several entries; their conditions need not be identical. Equal entries are not always repeated.

How the values were obtained:
Assay in all cases: growth inhibition (% activity, log2 RLU normalised to DMSO / staurosporine); higher = more growth inhibition
Conditions in all cases: 33 µM
DIPGX29 = system: DIPGX29 (H3.3 K27M diffuse intrinsic pontine glioma line)
Outline: (§1)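 The growth-inhibition value comes from CellTiter-Glo luminescence, log2-transformed, normalised per plate to % activity between solvent and positive control wells, and taken as the median over replicates. Treatment of pHGG cell lines and H9-derived neural stem cells with approved drugs was at a single final concentration of about 33 μM, in triplicate, for 7 days at 37 °C, 5% CO2.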

DIPGX37 = system: DIPGX37 (H3.3 K27M diffuse intrinsic pontine glioma line)
Outline: as §1

DIPGX7 = system: DIPGX7 (H3.3 K27M diffuse intrinsic pontine glioma line)
Outline: as §1

DIPGX9 = system: DIPGX9 (diffuse intrinsic pontine glioma line)
Outline: as §1

HGGX39 = system: HGGX39 (paediatric high-grade glioma line)
Outline: as §1

HGGX6 = system: HGGX6 (H3.3 G34R paediatric high-grade glioma line)
Outline: as §1

HNSC = system: HNSC
Outline: as §1

SUDIPGIV = system: SUDIPGIV (diffuse intrinsic pontine glioma line)
Outline: as §1

SUDIPGVI = system: SUDIPGVI (diffuse intrinsic pontine glioma line)
Outline: as §1

SUDIPGXIII = system: SUDIPGXIII (diffuse intrinsic pontine glioma line)
Outline: as §1

Row | SMILES | growth inhibition (DIPGX29) | growth inhibition (DIPGX37) | growth inhibition (DIPGX7) | growth inhibition (DIPGX9) | growth inhibition (HGGX39) | growth inhibition (HGGX6) | growth inhibition (HNSC) | growth inhibition (SUDIPGIV) | growth inhibition (SUDIPGVI) | growth inhibition (SUDIPGXIII)
1 | C[N+]1(C)[C@@H]2C[C@@H](OC(=O)C(O)(c3cccs3)c3cccs3)C[C@H]1[C@@H]1O[C@@H]12 | -2.02% | -0.731% | -2.26% | -2.3% | -2.1% | -0.274% | -3.15% | -1.02% | -2.31% | 0.889%
2 | CCN1CC(CCN2CCOCC2)C(c2ccccc2)(c2ccccc2)C1=O (stereo not drawn) | 3.26% | 4.12% | 3.42% | 1.56% | 3.54% | 3.39% | 6.96% | 3.42% | 2.27% | -0.683%
3 | Cc1onc(-c2c(Cl)cccc2Cl)c1C(=O)N[C@@H]1C(=O)N2[C@@H]1SC(C)(C)[C@@H]2C(=O)O | 1.78% | 1.6% | 0.879% | 0.739% | 2.25% | 1.63% | -0.363% | 1.41% | 2.27% | -0.796%
4 | OCCN1C[C@H](O)[C@@H](O)[C@H](O)[C@H]1CO | 2.17% | 1.74% | 3.33% | 2.76% | 4.58% | 1.44% | 6.31% | 2.25% | 4.59% | 1.39%
5 | CCOc1cc(N)c(Cl)cc1C(=O)NCC1CN(Cc2ccc(F)cc2)CCO1 (stereo not drawn) | -0.0532% | 1.06% | 0.919% | 1.54% | 1.87% | 0.0657% | 1.23% | 0.346% | 1.9% | 1.85%
6 | NC[C@H]1O[C@H](O[C@H]2[C@H](O)[C@@H](O[C@H]3O[C@H](CO)[C@@H](O)[C@H](N)[C@H]3O)[C@H](N)C[C@@H]2N)[C@H](N)C[C@@H]1O | -1.1% | -0.159% | -0.415% | -0.0629% | -1.03% | 1.31% | -1.87% | -0.0713% | -0.514% | -17.5%
7 | CC(=O)OCC(=O)[C@H]1CC[C@H]2[C@@H]3CCC4=CC(=O)CC[C@]4(C)[C@H]3CC[C@]12C | -1.69% | -0.592% | -0.0117% | -0.0895% | 1.53% | -0.537% | -2.47% | -2% | -0.651% | 5.18%
8 | CC1CNc2c(cccc2S(=O)(=O)N[C@@H](CCCNC(=N)N)C(=O)N2CC[C@@H](C)C[C@@H]2C(=O)O)C1 (stereo partly drawn) | 0.0741% | 1.59% | -1.49% | 0.277% | -0.0474% | -1.28% | 12.3% | 1.8% | 0.243% | -1.66%
9 | C/C(O)=C(\C#N)C(=O)Nc1ccc(C(F)(F)F)cc1 | 3.56% | 5.04% | 3.25% | 5.83% | 5.87% | 5.21% | 2.85% | 9.89% | 4.21% | -15.3%
10 | COc1c(C)c2c(c(O)c1C/C=C(\C)CCC(=O)O)C(=O)OC2 | 19.1% | 19% | 12% | 16.2% | 18.1% | 14.7% | 57.6% | 10.7% | 11.8% | -4.08%
11 | CC(C)Cc1ccc(C(C)C(=O)O)cc1 (stereo not drawn) | 0.835% and -0.392% | 2.64% and 0.0742% | 2.15% and 0.0236% | 1.07% and 0.0197% | 2.25% and -0.715% | 1.92% and 1.49% | -0.67% and 0.218% | -1.49% and -4.48% | 2.09% and 0.812% | -0.0501% and 0.956%
12 | CC(C)(CO)[C@@H](O)C(=O)NCCC(=O)O | -2.53% | -0.522% | -0.818% | -0.68% | -0.909% | -0.397% | -0.802% | -0.366% | -3.69% | 1.65%
13 | NC(=O)CC[C@H](N)C(=O)O | -1.66% | 0.802% | -0.27% | 0.17% | -0.498% | -1.45% | -2.34% | -1.24% | 1.4% | -0.384%
14 | CN1CCC(=C2c3ccccc3CCc3sccc32)CC1 | 2.69% | 1.01% | 1.97% | 2.15% | 7.57% | -1.66% | 1.57% | 3.73% | -0.736% | 1.69%
15 | CCCCCCCCCCC[C@@H](C[C@@H]1OC(=O)[C@H]1CCCCCC)OC(=O)[C@H](CC(C)C)NC=O | -2.1% | -1.45% | -1.06% | -1.8% | -0.97% | 0.864% | -6.06% | -1.86% | -3.34% | 0.12%
16 | CC1OC(n2cc(F)c(=O)[nH]c2=O)C(O)C1O (stereo not drawn) | -0.415% | 1.44% | -1.58% | 1.19% | -0.346% | 1.76% | -0.812% | 2.36% | 0.29% | 1.21%
17 | CCc1nc(N)nc(N)c1-c1ccc(Cl)cc1 | 16.1% | 2.67% | 1.94% | 4.42% | 7.42% | 2.78% | 6.9% | 12.6% | 7.22% | 4.01%
18 | CCCc1nn(C)c2c(=O)[nH]c(-c3cc(S(=O)(=O)N4CCN(C)CC4)ccc3OCC)nc12 | 0.246% | -4.11% | 0.899% | -0.0138% | 0.834% | -0.171% | 0.834% | -2.48% | 0.71% | -0.097%

Row | SMILES | growth inhibition (DIPGX29) | growth inhibition (DIPGX37) | growth inhibition (DIPGX7) | growth inhibition (DIPGX9) | growth inhibition (HGGX39) | growth inhibition (HGGX6) | growth inhibition (HNSC) | growth inhibition (SUDIPGIV) | growth inhibition (SUDIPGVI) | growth inhibition (SUDIPGXIII)
19 | COC(=O)C1=C(C)NC(C)=C(C(=O)OCCN2CCN(C(c3ccccc3)c3ccccc3)CC2)C1c1cccc([N+](=O)[O-])c1 (stereo not drawn) | 5.69% | 6.99% | 4.72% | 4.03% | 8.12% | 5.46% | 73% | 3.75% | 6.07% | 22%
20 | N=C(N)NS(=O)(=O)c1ccc(N)cc1 | 1.78% | 3.55% | 1.86% | 2.35% | 3.26% | 1.87% | 0.257% | 1.45% | 1.1% | -0.789%
21 | C=C[C@H]1CN2CC[C@H]1C[C@H]2[C@H](O)c1ccnc2ccc(OC)cc12 | 2.06% | 3.05% | 2.14% | 2.35% | 3.17% | 1.13% | 2.99% | 2.17% | 4.23% | -0.182%
22 | CN1C2CCCC1CC(NC(=O)c1nn(C)c3ccccc13)C2 (stereo not drawn) | 1.3% | -1.75% | 0.448% | 1.03% | 1.66% | 1.21% | 1.6% | 0.0415% | 1.95% | 0.965%
23 | CN1CC(=O)N2[C@H](c3ccc4c(c3)OCO4)c3[nH]c4ccccc4c3C[C@@H]2C1=O | -0.154% | 2.3% | 0.64% | 0.257% | 2.46% | 0.71% | -0.244% | 0.899% | -1.44% | 2.73%
24 | N=C(N)NC(=N)NCCc1ccccc1 | 2.55% | 2.09% | 2.16% | 3.4% | 3.43% | 1.66% | 13% | 3.22% | 7.27% | 2.1%
25 | C[C@@H]1C[C@H]2[C@@H]3CCC4=CC(=O)C=C[C@]4(C)[C@@]3(Cl)[C@@H](O)C[C@]2(C)[C@@]1(OC(=O)c1ccco1)C(=O)CCl | 2.55% | 2.99% | 2.36% | 5.3% | 6.75% | 4.28% | 0.466% | 14.2% | 2.53% | -3.14%
26 | CCC(C)C1OC2(CCC1C)CC1CC(CC=C(C)C(OC3CC(OC)C(OC4CC(OC)C(O)C(C)O4)C(C)O3)C(C)C=CC=C3COC4C(O)C(C)=CC(C(=O)O1)C34O)O2 (stereo not drawn) | 3.13% | 0.396% | 1.82% | 2.33% | 3.17% | 15.6% | 27.4% | 0.217% | 3.51% | 47.6%
27 | C[C@@](Cc1ccc(O)c(O)c1)(NN)C(=O)O | -0.229% | 0.519% | -0.935% | 2.31% | -0.733% | 0.427% | -1.19% | 0.65% | 2.9% | 1.25%
28 | CC(C)(C)c1ccc(C(O)CCCN2CCC(C(O)(c3ccccc3)c3ccccc3)CC2)cc1 (stereo not drawn) | -0.594% | -0.074% | 0.488% | 0.591% | 2.84% | 1.58% | 0.144% | -0.418% | -2.2% | -0.826%
29 | N=C(N)NC(=O)c1nc(Cl)c(N)nc1N | 1.79% and -1.36% | 1.85% and 0.649% | 1.7% and 0.904% | 2.64% and 0.337% | 2.38% and 4% | -0.794% and 0.512% | – | 7.17% and 6.85% | 2.25% and 2.53% | -0.984% and -0.159%
30 | CC(=O)NC[C@H]1CN(c2ccc(N3CCOCC3)c(F)c2)C(=O)O1 | 0.341% | -2.02% | 0.521% | 1.07% | 3.34% | 1.89% | 6.16% | 4.69% | 1.21% | 1.55%
31 | O=C(O)Cc1ccccc1Nc1c(Cl)cccc1Cl | -1.37% and -2.99% and -0.71% | -1.99% and -1.73% and 0.418% | -1.57% and -1.88% and -1.25% | -1.08% and -0.109% and -0.719% | -2.62% and -2.86% and 0.69% | 0.514% and 2.52% and -0.0763% | -3.6% and -4.25% and -2.46% | -6.51% and -6.18% and -5.78% | -1.69% and -1.9% and -1.43% | -0.705% and -7.4% and 0.367%
32 | CC1CC(OC(=O)C(O)c2ccccc2)CC(C)(C)C1 (stereo not drawn) | -0.681% | 1.83% | 0.84% | 0.0624% | 1.43% | -3.88% | 10.7% | 2.02% | 0.402% | 1.8%
33 | Cc1cc(NC(=O)C2=C(O)c3ccccc3S(=O)(=O)N2C)no1 | -3.22% | -1.66% | -1.69% | -3.17% | -4.59% | -4.04% | 7.58% | -5.37% | -10.5% | -0.431%
34 | Nc1[nH]cnc2ncnc1-2 | -2.79% and 0.888% and 0.703% | -2.72% and -1.28% and 1.74% | -0.783% and 2.97% and -0.884% | -3.07% and 2.41% and -1.07% | -1.64% and 3.54% and 2.19% | -4.48% and -0.101% and -1.37% | – | -2.98% and 0.339% and 0.701% | -1.95% and 3.66% and 1.39% | -0.991% and 0.292% and 0.516%
35 | COc1cc2nc(N3CCN(C(=O)C4CCCO4)CC3)nc(N)c2cc1OC (stereo not drawn) | 1.51% | -0.298% | 0.774% | 0.282% | 2.19% | -0.97% | 28% | 2.95% | -1.11% | -3.7%
